Assay results from PubChem BioAssay.

biological target: Fibroblast growth factor 2 (Homo sapiens) (UniProt P09038); assay: basic fibroblast growth factor binding to printed compounds – biochemical, small-molecule microarray, 635/667 nm fluorescence, primary screen (AID 1133); conditions: FGF2, fluorescence 635/667, higher = more signal
Sequence (P09038 whole entry, looked up): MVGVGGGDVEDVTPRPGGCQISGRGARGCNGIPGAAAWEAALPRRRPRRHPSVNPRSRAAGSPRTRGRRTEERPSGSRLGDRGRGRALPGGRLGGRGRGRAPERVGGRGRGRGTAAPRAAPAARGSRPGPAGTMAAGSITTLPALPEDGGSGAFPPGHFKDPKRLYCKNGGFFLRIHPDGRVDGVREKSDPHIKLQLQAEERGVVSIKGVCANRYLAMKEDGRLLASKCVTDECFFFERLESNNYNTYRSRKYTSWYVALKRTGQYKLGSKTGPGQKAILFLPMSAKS

Compound | composite z-score
CCCNC(=O)[C@@H]1c2ccccc2C(=O)N(Cc2ccccc2OC)[C@H]1c1ccc(CO)cc1 | 1.06
CC[C@@H]1C=C(C(=O)O)[C@H](c2ccc(C)cc2)N1S(=O)(=O)c1ccc(C)cc1 | 0.0388
O=C1O[C@H](c2ccccc2)[C@H](c2ccccc2)N2[C@H]1[C@@H](C(=O)NC[C@H](O)c1ccccc1)[C@]1(C(=O)Nc3ccccc31)[C@H]2c1ccc(O)cc1 | 1.71
Cc1ccc(S[C@]2(C(=O)NCC(C)C)CC(=O)N(Cc3cc(C(F)(F)F)cc(C(F)(F)F)c3)[C@@H]2c2ccc(CO)cc2)cc1 | -0.205
COCCOC(=O)N1C(=O)[C@@]2(c3cc(C#CC4=CCCCC4)ccc31)[C@H](c1ccc(OCCO)cc1)N1[C@H](c3ccccc3)[C@H](c3ccccc3)OC(=O)[C@H]1[C@@H]2C(=O)N1CCc2cc(OC)c(OC)cc2C1 | 1.32
COc1ccccc1CN1C(=O)c2ccccc2[C@@H](C(=O)NCc2ccccc2)[C@@H]1c1ccc(CO)cc1 | 0.546
COCCOC(=O)N1C(=O)[C@@]2(c3ccccc31)[C@H](C(N)=O)[C@H]1C(=O)O[C@H](c3ccccc3)[C@H](c3ccccc3)N1[C@@H]2c1ccc(O)cc1 | -0.488
C=C(/C(=C/C[C@H](OC(C)=O)c1ccc(OCCO)cc1)c1cc(C(=O)OC)ccc1OC)C(C)C | 1.58
COCCCNC(=O)[C@@]1(Sc2ccc(C)cc2)CC(=O)N(Cc2ccccc2Cl)[C@@H]1c1ccc(CO)cc1 | 1.24
O=C(O)[C@H](Cc1ccccc1)n1cc(-c2ccccc2)nn1 | 0.607
CC(C)[Si](C#CCCCC#N)(Oc1ccccc1Br)C(C)C | 0.223
C=CC1c2cc(O)c(OC)cc2CCN1Cc1cccc(OC(F)(F)F)c1 (centres undefined) | -0.43
O=C1OCCC=C[C@H]2OC34C=CCN(Cn5nnc6ccccc65)C(=O)[C@H]3N(CCO)C(=O)[C@@H]4C12 (some centres undefined) | -1.3
CC(C)[Si](C#C[Si](C(C)C)(C(C)C)C(C)C)(O[C@H](C)c1cn(Cc2ccccc2)nn1)C(C)C | 0.427

test system: not listed separately; assay: JC-1 mitochondrial potential readout, lung cancer cells – cell-based, A549, JC-1 fluorescence, basal, 24 h, 100 nL, profiling panel (AID 1138); conditions: higher = more signal;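 note: A549 lung adenocarcinoma cells under basal conditions with no added stimulus; test concentration not given here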

Compound | z-score
COC(=O)C[C@H]1O[C@@H](CCc2ccccc2)[C@@H](C)[C@@H]1[Si](C)(C)c1ccc(OC)cc1 | 1.57
CC(=CC1CCCCC1)[C@@H](NC(=O)c1cccnc1)c1ccc(-c2ccccc2)cc1 | -0.637
[N-]=[N+]=Nc1ccccc1C[C@]1(C(=O)NCC(O)CO)N=C(c2ccc(OCCCO)cc2)O[C@H]1c1ccccc1 (some centres undefined) | 0.0609
COCC(=C=CC[C@H](O)c1cccc(OCCO)c1)CCO | -0.0195
COC(=O)[C@H](Cc1ccccc1)N[C@H](/C=C/C1CC1)[C@@H](O)Cc1ccccc1 | -0.0444
C=CCOC(=O)[C@H]1[C@@H]2C(=O)O[C@@H](c3ccccc3)[C@@H](c3ccccc3)N2[C@@H](c2ccc(OCCOC(=O)[C@@H]3C[C@@H]4C(=O)N5CCC[C@H]5C(=O)N4[C@@H]3c3cccc(OCCO)c3)cc2)[C@]12C(=O)Nc1ccc(I)cc12 | -0.838
COCC(=C=CC[C@@H](O)c1ccc(OCCO)cc1)C[C@@H](O)c1ccccn1 | 0.0965
COc1ccc([Si](C)(C)[C@@H]2[C@@H](CCO)O[C@]3(C(=O)N(Cc4cccc(N5CCOC5=O)c4)c4ccccc43)[C@H]2C)cc1 | -0.393
[N-]=[N+]=Nc1ccccc1[C@H]1OC(c2ccc(OCCCO)cc2)=N[C@@]1(Cc1ccccc1)C(=O)N1CCOCC1 | -0.254
CN1C(=O)C2C=CC(C(O)C=Cc3ccc([N+](=O)[O-])cc3)N(Nc3ccccc3)C2C1=O (centres undefined) | 0.509
C#CCOc1ccc(C[C@@H](C(=O)OC)N(CC#C)[C@@H](/C=C/C2CC2)[C@H](O)Cc2ccccc2)cc1 | 2.32
O=C(NCc1ccccc1)[C@@H]1c2ccccc2C(=O)N(C2Cc3ccccc3C2)[C@H]1c1ccc(CO)cc1 | 0.353
COC(=O)c1c2oc(c1C(=O)OC)C(=O)NC1(CCCCC1)c1cn(nn1)C[C@H](Cc1ccccc1)NC(=O)N[C@H](CO)CC2 | 0.304
CCCCCCc1nc(-c2ccc(-c3ccc(Cl)c(Cl)c3)o2)cc2c1[Si](C(C)C)(C(C)C)O[C@H]2c1ccccc1 | -0.859
COCCOC(=O)N1C(=O)[C@@]2(c3cc(C#CC4(O)CCCCCC4)ccc31)[C@H](C(=O)Nc1nc3ccccc3s1)[C@H]1C(=O)O[C@H](c3ccccc3)[C@H](c3ccccc3)N1[C@@H]2c1ccc(OCCO)cc1 | -2.51
COC(=O)[C@@]1(Cc2ccc(OC)cc2)[C@H]2c3cc(C(=O)N4CCCC4)n(CCCNc4ncc(C(F)(F)F)cc4Cl)c3C[C@H]2CN1C(=O)c1ccccc1 | -1.51
COC(=O)[C@@]1(Cc2ccc(OC)cc2)[C@H]2c3cc(C(=O)N4CCCC4)n(CCc4ccc(O)c(O)c4)c3C[C@H]2CN1C(=O)c1ccccc1 | -0.72
Cc1c(NC(=O)/C(C#N)=C/c2cccc([N+](=O)[O-])c2)c(=O)n(-c2ccccc2)n1C | 0.365

Compound | z-score
C[N+](C)(C)CCCC[C@@H]1NC(=O)[C@@H]2C[C@H](C(=O)NCCCCCCNC(=O)CS)[C@H](c3ccc(O)cc3)N2C1=O | -0.122
COC(=O)[C@@]1(Cc2ccccc2)[C@H]2c3cc(C(=O)N4CCCC4)n(Cc4ccc(O)c(OC)c4)c3C[C@H]2CN1C(=O)c1ccccc1 | 1.15
O=C1O[C@@H](c2ccccc2)[C@@H](c2ccccc2)N2[C@@H](c3ccccc3OCCO)[C@]3(C(=O)Nc4ccccc43)[C@@H](C(=O)O)[C@H]12 | -0.184
CCCNC(=O)[C@@H]1c2ccccc2C(=O)N(Cc2ccccc2OC)[C@H]1c1ccc(CO)cc1 | 1.53
CC[C@@H]1C=C(C(=O)O)[C@H](c2ccc(C)cc2)N1S(=O)(=O)c1ccc(C)cc1 | -0.233
O=C1O[C@H](c2ccccc2)[C@H](c2ccccc2)N2[C@H]1[C@@H](C(=O)NC[C@H](O)c1ccccc1)[C@]1(C(=O)Nc3ccccc31)[C@H]2c1ccc(O)cc1 | -0.236
Cc1ccc(S[C@]2(C(=O)NCC(C)C)CC(=O)N(Cc3cc(C(F)(F)F)cc(C(F)(F)F)c3)[C@@H]2c2ccc(CO)cc2)cc1 | -0.587
COCCOC(=O)N1C(=O)[C@@]2(c3cc(C#CC4=CCCCC4)ccc31)[C@H](c1ccc(OCCO)cc1)N1[C@H](c3ccccc3)[C@H](c3ccccc3)OC(=O)[C@H]1[C@@H]2C(=O)N1CCc2cc(OC)c(OC)cc2C1 | -0.729
COc1ccccc1CN1C(=O)c2ccccc2[C@@H](C(=O)NCc2ccccc2)[C@@H]1c1ccc(CO)cc1 | 1.03
COCCOC(=O)N1C(=O)[C@@]2(c3ccccc31)[C@H](C(N)=O)[C@H]1C(=O)O[C@H](c3ccccc3)[C@H](c3ccccc3)N1[C@@H]2c1ccc(O)cc1 | 0.381
C=C(/C(=C/C[C@H](OC(C)=O)c1ccc(OCCO)cc1)c1cc(C(=O)OC)ccc1OC)C(C)C | 1.75
COCCCNC(=O)[C@@]1(Sc2ccc(C)cc2)CC(=O)N(Cc2ccccc2Cl)[C@@H]1c1ccc(CO)cc1 | -0.689
O=C(O)[C@H](Cc1ccccc1)n1cc(-c2ccccc2)nn1 | -0.469
CC(C)[Si](C#CCCCC#N)(Oc1ccccc1Br)C(C)C | -0.0477
C=CC1c2cc(O)c(OC)cc2CCN1Cc1cccc(OC(F)(F)F)c1 (centres undefined) | -1.03
O=C1OCCC=C[C@H]2OC34C=CCN(Cn5nnc6ccccc65)C(=O)[C@H]3N(CCO)C(=O)[C@@H]4C12 (some centres undefined) | -0.758
CC(C)[Si](C#C[Si](C(C)C)(C(C)C)C(C)C)(O[C@H](C)c1cn(Cc2ccccc2)nn1)C(C)C | 0.0378
